Bioassay records: PubChem BioAssay, ICCB-Longwood Screening Facility, Harvard Medical School
MbtI inh = inhibitors of Mycobacterium tuberculosis siderophore enzyme MbtI | P9WFX0 | purified MbtI enzyme, fluorescence intensity read-out | inhibition, % (no concentration beside the values) | actives 0.89% (n = 100,000) | AID 493033; in the data active = inhibition mostly above about 56%, no sharp cut-off; inactive = mostly below about 77%
Target sequence (P9WFX0 whole entry, looked up): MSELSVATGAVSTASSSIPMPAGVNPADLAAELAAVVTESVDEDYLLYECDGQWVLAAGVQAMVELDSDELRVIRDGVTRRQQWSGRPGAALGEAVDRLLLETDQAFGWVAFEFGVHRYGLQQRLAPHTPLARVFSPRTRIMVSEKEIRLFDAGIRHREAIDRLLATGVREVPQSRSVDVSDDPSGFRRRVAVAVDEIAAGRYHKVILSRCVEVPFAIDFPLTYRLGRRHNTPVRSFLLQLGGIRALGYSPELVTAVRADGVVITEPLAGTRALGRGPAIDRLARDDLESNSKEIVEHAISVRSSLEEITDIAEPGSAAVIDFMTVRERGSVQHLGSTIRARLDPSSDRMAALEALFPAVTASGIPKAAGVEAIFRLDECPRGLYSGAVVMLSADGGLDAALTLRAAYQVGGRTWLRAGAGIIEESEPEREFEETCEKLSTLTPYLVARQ
MenB inh = inhibitors of Mycobacterium tuberculosis MenB enzyme; AID 540299; MenB enzyme assay, absorbance read-out; actives 0.43% (n = 100,000); P9WNP5; inhibition, % (test concentration not listed); in the data active = inhibition above about 21%, passing the limit was not always enough
AID504770 = E. coli YBA685 growth inhibition, screen for V. cholerae RctB inhibitors. E. coli YBA685 rctB-dependent plasmid, OD600 growth, 3 h; stronger effect = lower value. actives 0.27% (n = 130,000). z-score (concentration not given with the values); in the data active = z-score below about -2, passing the limit was not always enough
Polio RdRp inh = inhibitors of poliovirus RNA polymerase binding and polymerization; P03300; poliovirus polymerase elongation, fluorescence polarization; stronger effect = lower value; actives 0.66% (n = 150,000); % elongation, % (compound at 16.7 µg/mL); in the data active = % elongation below about 90%
Of the large screens only hits and unclear results are named; the others gave an inactive call; ! = a repeat was not active. Rows were chosen to be rich in hits. Some 1.4% of all compounds tested hit in one or more screens of this group.

CCOC(=O)c1c(NC(=O)c2ccc(S(=O)(=O)N3CCCC(C)C3)cc2)sc2c1CC(C)(C)NC2(C)C (stereo not given)	none (no result: MbtI inh, MenB inh, AID504770)
Cc1ccc(S(=O)(=O)Nc2cc(Sc3ncn[nH]3)c(O)cc2C)cc1	MbtI inh 53.9
CCc1cc(C(=O)O)c(SSc2sc(CC)cc2C(=O)O)s1	MbtI inh 102.4, Polio RdRp inh 76.0
COc1ccc(CSc2nnc(C)s2)cc1F	MenB inh 55.9
O=C(Nc1cccc(F)c1)[C@H](CSCc1ccccc1)N1Cc2ccccc2C1=O	Polio RdRp inh 84 (no result: MbtI inh, MenB inh, AID504770)
Fc1ccc(C2=Nn3c(Cc4ccccc4)nnc3SC2)cc1	none (no result: MenB inh)
Oc1ccc(O)cc1	MbtI inh 96.9
CCC(=O)C1(Sc2nc3ccccc3[nH]2)CC(C)(C)OC1=O (stereo not given)	MbtI inh 102
COc1ccc(CCNC(=O)CCn2c(=O)sc3ccccc32)cc1OC	none (no result: MbtI inh, MenB inh, Polio RdRp inh)
CC(C)c1ccc(NC(=O)C(NC(=O)Cc2cccs2)c2ccccc2)cc1 (stereo not given)	none (no result: MenB inh, AID504770, Polio RdRp inh)
O=C1OC2(O)c3ccccc3C(=O)N2c2ccccc21 (stereo not given)	none
O=C(Cc1c(F)cccc1Cl)NCCCn1ccnc1	MenB inh 40
O=C(O)C1CSC2c3ccccc3C(=O)N12 (stereo not given)	MenB inh 38.7
Cc1ccc(-n2nc(C)c3cc(C#N)c4nc5ccccc5n4c32)cc1	none (no result: Polio RdRp inh)
Cc1ccc(C(=O)O)o1	none (no result: MenB inh)
CC(C)(Oc1ccc(Cl)cc1)C(=O)OCC(=O)N1CCCc2ccccc21	none (no result: MenB inh)
COCCN1C(=O)c2ccccc2C1=O	none
O=S1(=O)CCC(NC(=S)SCCOc2ccccc2)C1 (stereo not given)	AID504770 -3 (no result: MbtI inh, MenB inh, Polio RdRp inh)
S=c1[nH]nc2ccccn12	MbtI inh 92!
O=C(CNc1ccccc1Cl)N/N=C1\CCCc2ccccc21	MenB inh 39.0
O=C(O)/C=C/C(=O)Nc1cccc2c1CCCC2	none (no result: MbtI inh, MenB inh, Polio RdRp inh)
CCC(CC)NC(=O)CSc1nnc(-c2ccc(C)cc2)n1N	Polio RdRp inh 78.0
CCC1CCCCN1C1CC(=O)N(c2ccc(NC(C)=O)cc2)C1=O (stereo not given)	none
c1ccn2c(c1)nc1c2nc2ccccn21	none
C1=C(C23CC4CC(CC(C4)C2)C3)SC2=NCCN12	MbtI inh 68.7
Cc1cnc2c(c1)N1CCC2CC1	MenB inh 39.3
FC(F)(F)c1ccccc1CN1CCN(CC2CC3C=CC2C3)CC1 (stereo not given)	Polio RdRp inh 48 (no result: MbtI inh)
CC(C)(C)N1Sc2ccccc2NC1=S	MbtI inh 90!
O=c1c2ccccc2n2c(=S)[nH]nc2n1Cc1ccccc1	none
O=C(/C=C/c1ccccc1)Nc1ccc2c(c1)OCO2	none
COC(=O)c1ccc(CSc2nncn2-c2ccccc2)cc1	none
Nc1ccc(C(=O)OCC(=O)NC23CC4CC(CC(C4)C2)C3)cc1	none (no result: MenB inh)
Cc1cc(C(F)(F)F)c(C#N)c(=S)[nH]1	none
COc1ccccc1OCC(=O)Nc1sc2c(c1C#N)CCCC2	none (no result: MbtI inh)
O=C1CSCC(=O)N1c1cccnc1	Polio RdRp inh 84.0
NC(=S)c1sccc1CS(=O)c1ccc(Cl)cc1 (stereo not given)	MbtI inh 59
COc1ccc(NC(=O)C(CCS(C)(=O)=O)N2Cc3ccccc3C2=O)c(OC)c1 (stereo not given)	none (no result: MbtI inh, MenB inh, Polio RdRp inh)
N#Cc1ccc(CSc2nnc(CNc3ccccc3)o2)cc1	none
Cc1cc(C)n(C(=O)C(C)NC(=O)c2ccccc2)n1 (stereo not given)	MenB inh 23.4 (no result: MbtI inh)
O=C1NC(=O)/C(=C\c2ccccc2C(F)(F)F)S1	MbtI inh 100
COC(CNCc1cc(Cl)c2c(c1)OCCCO2)OC	none
CCS(=O)(=O)c1ccc2oc(=O)c(/C=C(\O)c3oc(C)nc3C)nc2c1	none
OCCP(c1ccccc1)c1ccccc1	MenB inh 61
O=C1CSCC(=O)N1c1ccc2c(c1)OCO2	none (no result: MbtI inh, MenB inh, Polio RdRp inh)
COc1ccccc1CC(=O)Nc1cccc(NC(C)=O)c1	none (no result: MbtI inh)
S=C(S)N1CCCCC1	AID504770 -5.2 (no result: MbtI inh, MenB inh, Polio RdRp inh)
Cn1ccnc1SCn1nnc2ccccc2c1=O	none
COc1ccc(-c2n[nH]c(=S)n2/N=C/c2ccccc2Br)cc1OC	none
COC(=O)C1=C(C)Nc2ccccc2S1	MbtI inh 57.5
CC1(C)Cc2[nH]c(=S)c(C#N)cc2CO1	none
COC(=O)c1cc(Br)c(O)c(Br)c1	none (no result: MbtI inh, MenB inh, Polio RdRp inh)
N#Cc1ccc(NC(=O)COC(=O)CN2CSCC2=O)cc1	none
O=C1C(Nc2cccc(O)c2)=C(n2nnc3ccccc32)C(=O)c2ccccc21	Polio RdRp inh 51.0
CCC(c1n[nH]c(=S)o1)N(C)C (stereo not given)	MbtI inh 84.4, Polio RdRp inh 89.0
